Screening results as filed in PubChem BioAssay.
BAZ2B block = BAZ2B (human) inhibition | Q9UIF8 | actives 4.4% (n = 360,000) | Potency, µM (doses to about 114 µM), without a hit: at the highest dose activity change, negative = inhibition, actives largely listed as inhibitors | AlphaScreen BAZ2B-H3K14Ac peptide displacement | AID 504333; also: potency is read from the fitted curve at half-maximal effect; % is scaled to controls: 0 for no effect and ±100 for the full control effect; nearly all actives have a fitted effect of over 60% in size
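Multi-concentration screen (max 110 uM) measuring displacement of acetylated histone H3 peptide from BAZ2B by AlphaScreen, using 50 nM protein, 50 nM peptide and 10 ug/mL streptavidin donor plus Ni-chelate acceptor beads.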
G9a block = blocks human histone lysine methyltransferase G9a. Q96KQ7. Potency, µM (doses to about 102 µM), without a hit: top-dose activity, negative = inhibition, usual class: inhibitors. G9a H3K9 monomethylation, AlphaScreen, 2 h. actives 8.8% (n = 350,000). AID 504332; also: potency is read from the fitted curve at half-maximal effect; % is scaled to controls: 0 for no effect and ±100 for the full control effect; nearly all actives have a fitted effect of over 75% in size
Target sequence (Q96KQ7 913-1193 limits assumed): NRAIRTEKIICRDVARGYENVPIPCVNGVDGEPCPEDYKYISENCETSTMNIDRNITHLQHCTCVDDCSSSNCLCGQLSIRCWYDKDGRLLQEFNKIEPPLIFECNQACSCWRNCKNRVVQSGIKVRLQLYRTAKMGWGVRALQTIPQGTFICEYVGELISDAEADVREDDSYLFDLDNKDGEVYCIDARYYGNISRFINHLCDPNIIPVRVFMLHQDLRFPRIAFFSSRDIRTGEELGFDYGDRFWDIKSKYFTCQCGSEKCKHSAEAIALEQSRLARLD
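Using a bead-based AlphaScreen, monomethylated H3K9 product from 2 h room-temperature reactions (G9a 20 nM, peptide 500 nM, SAM 20 uM) was detected with 0.5 ug/mL rabbit anti-H3K9me1 antibody.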
HP1b chromo inh = HP1-beta chromodomain-methylated histone interaction inhibition. P83916. AlphaScreen HP1-beta / biotin-H3K9me3 peptide binding. Potency, µM (titrated, usually from 114 µM), inactives show at the highest dose activity change, negative = inhibition, actives largely listed as inhibitors. actives 0.56% (n = 390,000). AID 540317; also: potency is read from the fitted curve at half-maximal effect; nearly all actives have a fitted effect of over 70% in size
Target sequence (P83916 whole entry, looked up): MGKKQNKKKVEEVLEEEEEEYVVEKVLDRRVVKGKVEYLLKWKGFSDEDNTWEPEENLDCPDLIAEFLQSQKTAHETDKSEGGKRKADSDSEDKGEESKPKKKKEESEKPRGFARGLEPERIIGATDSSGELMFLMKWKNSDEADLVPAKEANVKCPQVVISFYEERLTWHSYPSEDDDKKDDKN
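Compound inhibition of the preformed complex between 50 nM HP1-beta and 50 nM biotinylated H3K9me3 peptide was read by AlphaScreen. Buffer was PBS pH 7.4 with 0.01% Tween-20. Incubations ran 30 min at room temperature, with 10 ug/mL donor/acceptor beads.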
PI5P4Ka inh = inhibitors of human PI5P4K alpha. actives 1.2% (n = 330,000). PI5P4Kalpha enzyme, ADP-Glo luminescence, 60 min; active compounds read low. max response, %; active = max response of -50% or lower; inconclusive = between -30% and -50%; inactive = -30% or higher; also: value at the top dose of about 77 µM; % is scaled to controls: 0 for no effect and ±100 for the full control effect
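ADP-Glo luminescence end-point read after a 60 min room-temperature kinase reaction of PI5P4Kalpha plus substrate, initiated with ATP at 5 microM final. Buffer: 0.038 M HEPES pH 7.4, EGTA, 0.1% CHAPS, 5% DMSO.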
PLK1 PBD block = blocks phosphopeptide binding to human PLK1 polo-box domain; P53350; Plk1 PBD binding of FITC phosphopeptide, fluorescence polarization; Potency, µM, for inactives: max response, negative = inhibition, actives largely listed as inhibitors; actives 2.8% (n = 360,000); also: potency is read from the fitted curve at half-maximal effect; series mostly up to about 57 µM; % is scaled to controls: 0 for no effect and ±100 for the full control effect; nearly all actives have a fitted effect of over 65% in size
JMJD2A Tudor = inhibitors of human JMJD2A Tudor domain | O75164 | AlphaScreen JMJD2A-Tudor / H3K4me3 peptide binding | Potency, µM (titrated, usually from 114 µM), for inactives: at the highest dose activity change, negative = inhibition, most hits filed as inhibitors | actives 4.4% (n = 390,000) | AID 504339; also: potency is read from the fitted curve at half-maximal effect; % is scaled to controls: 0 for no effect and ±100 for the full control effect; nearly all actives have a fitted effect of over 50% in size
An asterisk follows results filed as active; ! = not active in a repeat; [ ] = another dose, or the depositor's remark. Only some compounds are listed: those with a hit (about 12% of all), similar ones and a draw of the others. Unless noted, calls follow the shape of the dose curve; as a rule, active = well fitted curve in the direction sought with a large enough effect; inconclusive = small, poorly fitted or top-dose-only effect, or another doubt; inactive = no such curve, though single readings can be large; an effect the other way counts as inactive or inconclusive.

Screening O=S(=O)(c1cccc2c(Cl)cccc12)N1CCCNCC1 returned G9a block 19µM*!.
`Cc1ccc2c(c1)S/C(=C/c1ccc[n+](CCO)c1)N2C` gave BAZ2B block -18%, G9a block inconclusive, HP1b chromo inh 18%, PI5P4Ka inh 9, PLK1 PBD block -4% and JMJD2A Tudor inconclusive.
For O=C(Cn1cnc([N+](=O)[O-])c1)NCCc1ccccc1 the results were BAZ2B block -29%, G9a block 28µM*, HP1b chromo inh 21%, PI5P4Ka inh -1, PLK1 PBD block -1% and JMJD2A Tudor -8%.
`CCOC(=O)c1cc(S(=O)(=O)NC2CCN(C(=O)OCC)CC2)cn1C` gave BAZ2B block 3%, G9a block 50µM*, HP1b chromo inh 28%, PI5P4Ka inh -22, PLK1 PBD block -18% and JMJD2A Tudor -14%.
For CC(=NNS(=O)(=O)c1cccc([N+](=O)[O-])c1)c1ccc(-n2ccnc2)cc1 the results were HP1b chromo inh 0%, PI5P4Ka inh -13, PLK1 PBD block 19µM* and JMJD2A Tudor -24%.
`Cc1ccc(-c2cc(-c3ccccc3[N+](=O)[O-])[nH]n2)c(O)c1` gave BAZ2B block inconclusive, G9a block 20%[0.501 µM], HP1b chromo inh -6%, PLK1 PBD block -6% and JMJD2A Tudor inconclusive.
Screening CCOC(=O)N1CCc2c(sc3c2c(=O)n(-c2ccc(Cl)cc2)c(=O)n3CC(=O)Nc2ccccc2)C1 returned BAZ2B block -4%, G9a block 0%[59 µM], HP1b chromo inh -8% and JMJD2A Tudor -13%.
For CC#C[C@]1(O)CC[C@H]2[C@@H]3CCC4=CC(=O)CCC4=C3[C@@H](c3ccc(N(C)C)cc3)C[C@@]21C the results were BAZ2B block 13µM*, G9a block 9.5µM*!, HP1b chromo inh inconclusive, PI5P4Ka inh 3, PLK1 PBD block -7% and JMJD2A Tudor 16µM*.
COCCNc1nc(NCCN2CCNC2=O)c2sc(-c3ccccc3)cc2n1 was read as PI5P4Ka inh -2 and PLK1 PBD block -3%.
Screening O=C(O)c1ccccc1-c1ccccc1C(=O)Nc1cccc(-c2nc3ccccc3o2)c1 returned BAZ2B block -13%, G9a block -38%, HP1b chromo inh 46%, PI5P4Ka inh -18, PLK1 PBD block 67µM* and JMJD2A Tudor -17%.
Screening CCOC(=O)c1c(CC(C)C)csc1NC(=O)CCl returned BAZ2B block 33%, G9a block 25%[59 µM], HP1b chromo inh inconclusive, PI5P4Ka inh -28, PLK1 PBD block 3µM* and JMJD2A Tudor -24%[11.4 µM].
Screening COc1ccc(C(=O)/C=C/C(=O)N(CC(=O)NC2CCCCC2)Cc2ccccc2OC)c(O)c1 returned BAZ2B block -29%, G9a block 18µM*, HP1b chromo inh 26%, PI5P4Ka inh -11, PLK1 PBD block inconclusive and JMJD2A Tudor -14%[57.1 µM].
O=C(NNS(=O)(=O)c1ccccc1[N+](=O)[O-])c1cc2ccccc2cc1O was read as BAZ2B block inconclusive, G9a block 1.6µM*, HP1b chromo inh 3%, PI5P4Ka inh inconclusive, PLK1 PBD block -10% and JMJD2A Tudor -35%.
`COc1ccc(CC(=O)N2CCCC2)c(OC)c1` gave BAZ2B block 7%, G9a block 26%, HP1b chromo inh 28%, PI5P4Ka inh -1, PLK1 PBD block 0% and JMJD2A Tudor 2%.
Screening N#Cc1c(-c2ccccc2F)cc(C2CC2)nc1SCC(=O)c1cccs1 returned BAZ2B block -4%, G9a block 45µM*, HP1b chromo inh 29%, PI5P4Ka inh -3, PLK1 PBD block -19% and JMJD2A Tudor -4%.
`O=c1oc2ccc(Cl)cc2nc1/C=C(\O)c1ccco1` gave BAZ2B block 35µM*, G9a block 8.9µM*, HP1b chromo inh 21%, PI5P4Ka inh -6, PLK1 PBD block 62% and JMJD2A Tudor 89µM*.
Screening O=C(CSc1ccc2nnc(-c3cccc(F)c3)n2n1)NCC1CCCO1 (stereo not drawn) returned BAZ2B block -4%, G9a block 5µM*, HP1b chromo inh inconclusive, PLK1 PBD block inconclusive and JMJD2A Tudor 32µM*.
Screening Cc1cc(O)c(C(C)C)cc1Cl returned G9a block 0%[59 µM].
Cc1cccc(NC(=O)c2cccc(N3CCCS3(=O)=O)c2)c1 was read as BAZ2B block 2%, G9a block 2%[59 µM], HP1b chromo inh 36% and JMJD2A Tudor -1%.
`COc1ccc(NC(=S)NCCc2ccc(Cl)cc2)c(OC)c1` gave BAZ2B block inconclusive, G9a block -29%, HP1b chromo inh -2%, PI5P4Ka inh -1, PLK1 PBD block -3% and JMJD2A Tudor -35%.
O=C(NCCN1CCNCC1)c1ccccn1 was read as BAZ2B block inconclusive, G9a block 45µM*, HP1b chromo inh 17%, PI5P4Ka inh 2, PLK1 PBD block 0% and JMJD2A Tudor 1.1µM*.
Screening CCOC(=O)N1CCC(NC(=O)C2CCN(C(=O)N3CCOc4ccccc43)CC2)CC1 returned BAZ2B block 30%, G9a block 0%[12.7 µM], HP1b chromo inh 3%, PI5P4Ka inh 0, PLK1 PBD block inconclusive and JMJD2A Tudor 100µM*.
C=CCn1c(-c2ccc(S(=O)(=O)N3CCOCC3)cc2)csc1=Nc1ccccc1 was read as BAZ2B block 6.3µM*, G9a block 7%[0.501 µM], HP1b chromo inh -11%, PI5P4Ka inh 1, PLK1 PBD block -13% and JMJD2A Tudor inconclusive.
Screening COC1OC(COC(=O)c2ccccc2)C(OC(=O)c2ccccc2)C1OC(=O)c1ccccc1 (stereo not drawn) returned BAZ2B block 12%, G9a block 6%[2.33 µM], HP1b chromo inh 39%, PI5P4Ka inh 15, PLK1 PBD block -7% and JMJD2A Tudor 5%.
NS(=O)(=O)c1ccc(N=Nc2c(O)ccc3ccccc23)cc1 was read as BAZ2B block inconclusive, G9a block 35µM*, HP1b chromo inh -12%, PI5P4Ka inh -27, PLK1 PBD block 5% and JMJD2A Tudor -28%.
For Cc1ccc(C2/C(=C(\O)c3ccc4c(c3)OCCO4)C(=O)C(=O)N2Cc2cccnc2)cc1 (stereo not drawn) the results were BAZ2B block -20%[57.1 µM], G9a block 56µM*, HP1b chromo inh 28%, PI5P4Ka inh -4, PLK1 PBD block -2% and JMJD2A Tudor -30%.
`O=C(NCCCNCCCNC(=O)c1ccccn1)c1ccccn1` gave BAZ2B block -30%, G9a block -41%[2.33 µM], HP1b chromo inh 53%, PI5P4Ka inh -4, PLK1 PBD block 0% and JMJD2A Tudor 12%.
For CC(=O)c1cccc(-n2c(CCC(=O)O)ccc2-c2ccc(C)cc2)c1 the results were BAZ2B block -27%, G9a block 18%[2.33 µM], HP1b chromo inh -13%, PI5P4Ka inh -4, PLK1 PBD block 2% and JMJD2A Tudor -36%.
